From PubChem BioAssay (Tox21)
Unmarked numbers belong to inactive results. Inconclusive results are not listed. A call without a number means that no potency is given here. The source made the active and inactive calls. Unless noted, calls follow the shape of the dose curve; as a rule, active = well fitted curve in the direction sought with a large enough effect in the repeat runs; inconclusive = weak or mixed curves; inactive = no such curve, though single readings can be large; an effect the other way counts as inactive or inconclusive.

Legend:
[1] = biological target: Progesterone receptor (Homo sapiens) (UniProt P06401); assay: qHTS assay to identify small molecule agonists of the progesterone receptor (PR) signaling pathway (AID 1346784; calls by dose curve; also: nearly all actives have a fitted effect of over 30% in size)
Chain of Progesterone receptor (Homo sapiens) (P06401 whole entry, looked up): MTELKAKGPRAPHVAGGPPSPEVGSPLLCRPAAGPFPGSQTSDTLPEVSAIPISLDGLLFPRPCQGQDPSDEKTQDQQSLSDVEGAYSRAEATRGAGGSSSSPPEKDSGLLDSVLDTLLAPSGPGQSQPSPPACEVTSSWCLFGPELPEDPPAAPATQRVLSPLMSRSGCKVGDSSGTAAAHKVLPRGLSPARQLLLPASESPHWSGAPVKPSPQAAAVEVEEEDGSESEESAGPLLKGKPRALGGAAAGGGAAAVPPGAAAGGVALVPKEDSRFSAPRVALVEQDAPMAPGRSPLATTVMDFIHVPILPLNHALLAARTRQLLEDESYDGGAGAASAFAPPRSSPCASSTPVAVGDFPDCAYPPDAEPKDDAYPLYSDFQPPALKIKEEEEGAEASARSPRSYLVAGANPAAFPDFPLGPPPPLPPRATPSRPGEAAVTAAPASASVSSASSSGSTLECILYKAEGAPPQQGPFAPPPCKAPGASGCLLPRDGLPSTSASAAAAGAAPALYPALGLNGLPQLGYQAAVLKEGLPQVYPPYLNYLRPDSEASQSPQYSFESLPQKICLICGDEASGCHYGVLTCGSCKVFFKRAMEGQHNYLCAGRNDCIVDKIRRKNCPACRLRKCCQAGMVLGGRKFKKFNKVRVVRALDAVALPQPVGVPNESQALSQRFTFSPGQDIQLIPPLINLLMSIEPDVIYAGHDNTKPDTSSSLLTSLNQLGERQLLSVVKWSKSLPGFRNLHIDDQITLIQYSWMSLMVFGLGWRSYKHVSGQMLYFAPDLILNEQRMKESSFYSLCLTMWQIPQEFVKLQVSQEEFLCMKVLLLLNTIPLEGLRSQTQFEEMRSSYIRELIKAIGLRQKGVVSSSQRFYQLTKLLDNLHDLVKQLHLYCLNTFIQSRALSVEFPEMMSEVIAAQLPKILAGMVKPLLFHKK
In short: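 Compounds were tested for PR agonism in HEK 293T cells bearing a beta-lactamase gene under UAS control. Treatment lasted 16 hr at 37C; signal came from fluorescence of a FRET substrate.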

[2] = biological target: Progesterone receptor (Homo sapiens) (UniProt P06401); assay: qHTS assay to identify small molecule antagonists of the progesterone receptor (PR) signaling pathway (AID 1346795; active = well fitted inhibition curve with a large enough effect in the signal ratio in the repeat runs, not every such curve was filed as active; the % refers to the signal ratio; also: potency is read from the fitted curve at half-maximal effect)
In short: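 In HEK293T cells bearing the PR-UAS-bla reporter, compound effects on promegestone-driven (1 nM) beta-lactamase expression are assessed after 16 hr using a fluorescent FRET substrate incubated 2 hr at room temperature.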

[3] = qHTS assay to identify small molecule antagonists of the progesterone receptor (PR) signaling pathway - cell viability counter screen (AID 1346798); also: nearly all actives have a fitted effect of over 50% in size; also: potency is read from the fitted curve at half-maximal effect
In short: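 Following a 4 hr attachment, PR-UAS-bla HEK293T cells in charcoal-stripped FBS medium were exposed to compounds with R5020 for 16 hr; CellTiter-Glo was added and luminescence read after 30 min at room temperature.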

[4] = qHTS assay to identify small molecule antagonists of the TGF-beta/Smad signaling pathway - cell viability counter screen (AID 1346824); also: nearly all actives have a fitted effect of over 50% in size
In short: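 SBE-bla HEK 293T cells, incubated overnight, then compound plus 0.25 ng/mL TGF-beta1 (stock added) for 5 hr at 37 C. Viability was read in the same wells by CellTiter-Glo luminescence after 30 min at room temperature.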

[5] = qHTS assay to identify small molecule agonists of the TGF-beta/Smad signaling pathway - cell viability counter screen (AID 1346829); also: top concentration of the series differs between compounds; nearly all actives have a fitted effect of over 45% in size
In short: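 After overnight seating at 37 C and 5% CO2, reporter cells got compounds for 5 hr and FRET substrate for 2 hr; cell viability then came from CellTiter-Glo luminescence.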

[6] = Human pregnane X receptor (PXR) small molecule agonists, qHTS cell viability counter screen (AID 1346977); also: nearly all actives have a fitted effect of over 50% in size
In short: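 Tox21 qHTS format; PXR-Luc HepG2, 2,000/well, charcoal-stripped FBS 5%. Cpd exposure 24hr. Read: CellTiter-Fluor fluorescence, multiplexed with luciferase.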

[7] = Caspase-3/7 induction in HepG2 cells by small molecules, qHTS assay (AID 1346978); also: nearly all actives have a fitted effect of over 15% in size
In short: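 Wild-type HepG2 cells, 2,000/well, settled 5 hr at 37 C and 5% CO2, then compound-treated for 17 hr; caspase-3/7 activity read by luminescent Caspase-Glo 3/7 after 30 min at room temperature.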

[8] = Caspase-3/7 induction in CHO-K1 cells by small molecules, qHTS cell viability counter screen (AID 1346979); also: nearly all actives have a fitted effect of over 35% in size; also: potency is read from the fitted curve at half-maximal effect
In short: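 CellTiter-Fluor viability check, qHTS format: wild-type CHO-K1, 16hr compound treatment, 1hr reagent incubation, fluorescence read.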

[9] = Caspase-3/7 induction in CHO-K1 cells by small molecules, qHTS assay (AID 1346980); also: nearly all actives have a fitted effect of over 15% in size
In short: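 Wild-type CHO-K1 cells exposed to compounds for 17hr at 37 C, 5% CO2. Caspase-3/7 activity then measured by Caspase-Glo 3/7 luminescence after 30min at room temperature.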

[10] = biological target: Nuclear receptor subfamily 1 group I member 2 (Homo sapiens) (UniProt O75469); assay: Human pregnane X receptor (PXR) small molecule agonists, qHTS assay (AID 1346982); also: nearly all actives have a fitted effect of over 35% in size; also: potency is read from the fitted curve at half-maximal effect
Chain of Nuclear receptor subfamily 1 group I member 2 (Homo sapiens) (O75469 whole entry, looked up): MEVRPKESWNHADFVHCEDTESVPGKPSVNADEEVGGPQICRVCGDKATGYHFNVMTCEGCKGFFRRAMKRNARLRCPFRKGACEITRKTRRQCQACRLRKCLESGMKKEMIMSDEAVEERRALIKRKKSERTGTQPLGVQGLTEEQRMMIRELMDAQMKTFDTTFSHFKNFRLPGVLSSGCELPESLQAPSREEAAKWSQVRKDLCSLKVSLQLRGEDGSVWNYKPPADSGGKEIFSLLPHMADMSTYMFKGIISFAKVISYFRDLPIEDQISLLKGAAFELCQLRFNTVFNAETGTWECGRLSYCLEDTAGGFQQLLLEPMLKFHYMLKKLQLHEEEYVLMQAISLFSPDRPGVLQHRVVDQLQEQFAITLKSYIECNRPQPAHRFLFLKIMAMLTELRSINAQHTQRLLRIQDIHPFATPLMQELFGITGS
In short: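 PXR-Luc HepG2 cells (CYP3A4 promoter-driven luciferase) were seeded in medium with 5% charcoal-stripped FBS, left 5 hr at 37 C, then exposed to compounds in DMSO for 24 hr. Luminescence was read after ONE-Glo addition.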

[11] = biological target: Cytochrome P450 2D6 (Homo sapiens) (UniProt P10635); assay: Cytochrome P450 Family 2 Subfamily D Member 6 (CYP2D6) small molecule antagonists: luciferase reporter qHTS assay (AID 1671196); also: nearly all actives have a fitted effect of over 50% in size; also: potency is read from the fitted curve at half-maximal effect
Chain of Cytochrome P450 2D6 (Homo sapiens) (P10635 whole entry, looked up): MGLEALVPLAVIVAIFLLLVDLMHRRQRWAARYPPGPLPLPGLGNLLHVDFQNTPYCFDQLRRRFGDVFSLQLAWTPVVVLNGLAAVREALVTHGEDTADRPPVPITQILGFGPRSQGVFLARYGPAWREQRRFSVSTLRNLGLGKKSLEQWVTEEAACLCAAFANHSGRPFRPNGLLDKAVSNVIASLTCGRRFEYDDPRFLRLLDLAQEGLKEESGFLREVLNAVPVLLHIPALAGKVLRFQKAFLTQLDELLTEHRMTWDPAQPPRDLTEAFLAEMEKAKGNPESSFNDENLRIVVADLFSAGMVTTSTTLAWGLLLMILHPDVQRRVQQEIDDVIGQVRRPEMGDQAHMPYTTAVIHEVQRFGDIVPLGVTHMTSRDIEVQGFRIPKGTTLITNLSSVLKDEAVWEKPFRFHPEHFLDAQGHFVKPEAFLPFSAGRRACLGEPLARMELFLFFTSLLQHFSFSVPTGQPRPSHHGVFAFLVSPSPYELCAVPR
In short: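 CYP2D6 enzyme–substrate mix was held with compound for 10 min at room temperature, then NADPH regeneration solution was added and the reaction ran 1 h at room temperature. Luciferin product was detected by luminescence after 20 min with detection reagent.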

[12] = biological target: Cytochrome P450 2C19 (Homo sapiens) (UniProt P33261); assay: Cytochrome P450 Family 2 Subfamily C Member 19 (CYP2C19) small molecule antagonists: luciferase reporter qHTS assay (AID 1671197); also: nearly all actives have a fitted effect of over 65% in size; also: potency is read from the fitted curve at half-maximal effect
Chain of Cytochrome P450 2C19 (Homo sapiens) (P33261 whole entry, looked up): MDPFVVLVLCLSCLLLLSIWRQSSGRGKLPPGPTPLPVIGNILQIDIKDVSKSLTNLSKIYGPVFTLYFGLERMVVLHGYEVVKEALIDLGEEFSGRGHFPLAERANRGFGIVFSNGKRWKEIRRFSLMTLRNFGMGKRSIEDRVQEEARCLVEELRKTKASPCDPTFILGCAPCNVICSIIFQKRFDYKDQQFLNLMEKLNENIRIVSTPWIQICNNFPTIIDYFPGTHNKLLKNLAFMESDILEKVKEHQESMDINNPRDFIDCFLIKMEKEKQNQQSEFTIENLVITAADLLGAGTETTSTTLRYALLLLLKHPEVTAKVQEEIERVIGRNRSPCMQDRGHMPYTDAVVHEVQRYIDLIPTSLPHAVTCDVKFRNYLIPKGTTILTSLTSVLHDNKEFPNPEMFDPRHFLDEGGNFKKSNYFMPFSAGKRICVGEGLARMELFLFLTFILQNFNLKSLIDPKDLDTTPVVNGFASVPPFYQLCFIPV
In short: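 Inhibition of CYP2C19 was scored from loss of luminescence in a P450-Glo proluciferin substrate assay, NADPH-started and run 1 h at 37C, with ketoconazole as positive control.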

[13] = qHTS assay to identify small molecule agonists of the TGF-beta/Smad signaling pathway (AID 1346859; active = well fitted activation curve with a large enough effect in the signal ratio in the repeat runs, not every such curve was filed as active; the % refers to the signal ratio; also: series mostly up to about 77 µM)
In short: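 Each well held 4,000 SBE-bla HEK 293T cells incubated overnight before compound addition; 5 hr later the cleavable FRET substrate went on for 2 hr at room temperature, and fluorescence was read at two emissions.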

[14] = Caspase-3/7 induction in HepG2 cells by small molecules, qHTS cell viability counter screen (AID 1346981); also: series mostly up to about 92 µM; nearly all actives have a fitted effect of over 30% in size
In short: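 Wild-type HepG2 cells (2,000/well) were allowed to settle for 5 hr at 37 C, 5% CO2, then dosed with compounds in DMSO by pin transfer. After 16 hr at 37 C, CellTiter-Fluor was added and fluorescence read 1 hr later.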

[15] = biological target: Thyrotropin-releasing hormone receptor (Homo sapiens) (UniProt P34981); assay: qHTS assay to identify small molecule antagonists of the thyrotropin-releasing hormone receptor (TRHR) signaling pathway (AID 1346877; active = well fitted inhibition curve with a large enough effect in the repeat runs, not every such curve was filed as active; also: series mostly up to about 51 µM)
Chain of Thyrotropin-releasing hormone receptor (Homo sapiens) (P34981 whole entry, looked up): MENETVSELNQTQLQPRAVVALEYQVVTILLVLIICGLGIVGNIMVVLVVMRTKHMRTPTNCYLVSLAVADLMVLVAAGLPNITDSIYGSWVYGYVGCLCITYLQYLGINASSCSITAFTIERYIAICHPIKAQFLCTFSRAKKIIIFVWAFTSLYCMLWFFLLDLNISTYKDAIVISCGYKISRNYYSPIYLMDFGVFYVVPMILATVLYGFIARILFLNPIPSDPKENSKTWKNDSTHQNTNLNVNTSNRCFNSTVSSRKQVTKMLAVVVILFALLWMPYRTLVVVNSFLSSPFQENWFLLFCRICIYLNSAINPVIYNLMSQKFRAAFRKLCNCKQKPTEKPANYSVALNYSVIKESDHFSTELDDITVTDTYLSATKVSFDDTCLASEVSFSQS
In short: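 TRHR-expressing HEK293 cells were seeded, cultured 18 h at 37 °C, then loaded with calcium dye for 2 h. Compounds were pre-incubated 5 min at room temperature before 1 nM TRH (final) was added, and kinetic fluorescence was recorded for 3 min.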

[16] = biological target: Thyrotropin-releasing hormone receptor (Homo sapiens) (UniProt P34981); assay: qHTS assay to identify small molecule agonists of the thyrotropin-releasing hormone receptor (TRHR) signaling pathway (AID 1346891; calls by dose curve; also: series mostly up to about 58 µM)
In short: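 Screening of agonists relied on calcium signalling in HEK293 cells expressing human TRHR: dye loading 2 h at 37 °C preceded compound addition and a 3-min fluorescence time course.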

[17] = biological target: Nuclear receptor subfamily 1 group I member 2 (Rattus norvegicus) (UniProt Q9R1A7); assay: Rat pregnane X receptor (rPXR) activation by small molecules, qHTS assay (AID 1346983); conditions: rPXR luciferase reporter cells, One-Glo luminescence, 24 h; max activation: stronger effect = higher value; also: nearly all actives have a fitted effect of over 20% in size
Chain of Nuclear receptor subfamily 1 group I member 2 (Rattus norvegicus) (Q9R1A7 whole entry, looked up): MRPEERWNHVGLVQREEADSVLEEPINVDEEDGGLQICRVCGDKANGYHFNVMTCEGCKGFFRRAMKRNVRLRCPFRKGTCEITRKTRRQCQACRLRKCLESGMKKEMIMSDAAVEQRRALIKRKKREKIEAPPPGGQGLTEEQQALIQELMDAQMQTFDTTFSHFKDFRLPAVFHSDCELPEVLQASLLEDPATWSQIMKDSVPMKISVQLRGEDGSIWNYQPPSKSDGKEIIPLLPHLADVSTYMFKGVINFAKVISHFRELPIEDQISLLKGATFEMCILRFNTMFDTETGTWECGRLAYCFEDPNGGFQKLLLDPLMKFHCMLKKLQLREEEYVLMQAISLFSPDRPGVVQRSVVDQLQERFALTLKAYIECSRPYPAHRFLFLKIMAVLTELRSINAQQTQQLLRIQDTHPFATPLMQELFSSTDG
In short: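 Cell-based rPXR activation assay: rPXR cells, 2,000 per well, rested 5hr at 37 C, then exposed to compounds in DMSO for 24 hr at 37 C. Luciferase activity read by One-Glo luminescence after 30 min at room temperature.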

[18] = biological target: Nuclear receptor subfamily 1 group I member 2 (Homo sapiens) (UniProt O75469); assay: CYP3A4 induction through human pregnane X receptor (PXR) by small molecules, qHTS assay (AID 1346984); also: nearly all actives have a fitted effect of over 40% in size
In short: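 DPX-2 cells (HepG2 co-transfected with PXR and CYP3A4 promoter-luciferase) treated with compounds 24 h at 37C; luciferin-IPA CYP3A4 substrate 3uM final added for 3 h, then One-Glo; luminescence read. qHTS format.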

Row | Compound | Potency [1] | Potency [2] | Potency [3] | Potency [4] | outcome [5] | Potency [6] | Potency [7] | Potency [8] | Potency [9] | Potency [10] | Potency [11] | Potency [12] | Potency [13] | Potency [14] | outcome [15] | Potency [16] | max activation [17] | Potency [18]
1 | COc1ccc(C(=O)Nc2nc3ccccc3c(NCc3ccccc3)c2C#N)cc1 | inactive | inactive | inactive | inactive | inactive | inactive | inactive | 19.3 µM (active) | inactive | 7.7 µM (active) | inactive | 17.8 µM (active) |  |  |  |  |  | 
2 | CC1=CC[C@H](C(C)C)C=C1 | inactive | inactive | inactive | inactive | inactive |  | inactive | inactive | inactive | 27.3 µM (active) | 56.4 µM (active) | 39.9 µM (active) | inactive | inactive |  |  |  | 
3 | CCCCCCCCCCCCCCCCCCOS(=O)(=O)O | inactive | inactive | 54.5 µM (active) | inactive | inactive |  | inactive |  | inactive |  | inactive |  | inactive | inactive | inactive | inactive |  | 
4 | CCN(CC)CCOC(=O)C(Cc1cccc2ccccc12)CC1CCCO1 (stereo not given) | inactive | inactive | inactive | inactive | inactive |  | inactive | inactive | inactive |  | 2.75 µM (active) |  | inactive | inactive | inactive | inactive | 10.4% | 
5 | C/C=C(/C(=C/C)c1ccc(OC(C)=O)cc1)c1ccc(OC(C)=O)cc1 | inactive | 8.41 µM (active) | inactive | inactive | inactive | inactive | inactive |  | inactive | inactive | inactive | 17.4 µM (active) | inactive | inactive | inactive | inactive |  | 
6 | CCOC(=O)C(O)c1ccccc1 (stereo not given) | inactive | inactive | inactive | inactive | inactive | inactive | inactive | inactive | inactive |  | inactive | inactive | inactive | inactive | inactive | inactive |  | 
7 | CC(=O)c1cccc([N+](=O)[O-])c1 | inactive | inactive | inactive | inactive | inactive | inactive | inactive | inactive | inactive | inactive |  | inactive | inactive | inactive | inactive | inactive |  | 
8 | O=C(O)c1ccc(-n2nc(-c3ccccc3O)nc2-c2ccccc2O)cc1 | inactive | 6.68 µM (active) | inactive | inactive | inactive | inactive | inactive | 18.8 µM (active) | inactive | inactive | inactive | inactive | inactive | inactive | inactive | inactive |  | 
9 | COC(=O)c1ccc(I)cc1S(=O)(=O)NC(=O)Nc1nc(C)nc(OC)n1 | inactive | inactive | inactive | inactive | inactive | inactive | inactive | inactive | inactive | inactive | inactive | inactive | inactive | inactive | inactive | inactive |  | 
10 | Cc1cccc(C)c1NC(=O)CN(CC(=O)O)CC(=O)O | inactive | inactive | inactive | inactive | inactive | inactive | inactive | inactive | inactive | inactive | inactive | inactive | inactive | inactive | inactive | inactive | -0.0723% | inactive
11 | Nc1c(CC(=O)O)cccc1C(=O)c1ccc(Br)cc1 | inactive | inactive | inactive | inactive | inactive | inactive | inactive | inactive | inactive | inactive | inactive | inactive |  | inactive | inactive | inactive | -2.12% | inactive
12 | O=C1OC(=O)C2C3C=CC(C3)C12 (stereo not given) | inactive | inactive | inactive | inactive | inactive | inactive | inactive | inactive | inactive | inactive | inactive | inactive | inactive | inactive | inactive | inactive |  | 
13 | Nc1ccc(S(=O)(=O)Nc2ccccc2)cc1 | inactive | inactive | inactive | inactive | inactive | inactive | inactive | inactive | inactive | inactive |  |  | inactive | inactive | inactive | inactive | -5.46% | inactive
14 | O=C(O)C1(C(=O)O)CCC1.[NH2-].[NH2-].[Pt+2] | inactive | inactive | inactive | inactive | inactive | inactive | inactive | inactive | inactive | inactive |  | 21.9 µM (active) | inactive | inactive | inactive | inactive |  | 
